# Results taken from ChEMBL document CHEMBL4513216, “Probing the Open Global Health Chemical Diversity Library for Multistage-Active Starting Points for Next-Generation Antimalarials” (ACS Infect Dis, 2020).
# In all, about 69,000 compounds went through this assay and about 8,600 (12%) showed an effect of 50% or more. Many of the other results were omitted from the sample, so strong results are more common in it than they were.
# System: Plasmodium berghei
# Test: Screen against P. berghei liver stage (PbLuc), transformed with Luciferase, at 10uM
# Format: functional, HepG2
# Conditions: tested at 10 uM
row,SMILES,INHIBITION [%]
1,c1cc(N2CCC3(COCc4cnc(NCC5CC5)nc43)C2)ncn1 (centres undefined),31.7
2,CCc1nnc2n1CCN(C(=O)c1cc3ccc(C)cc3[nH]1)C2,23.7
3,O=C(c1cc(-n2cccn2)ccn1)N1CCOc2ccncc21,52.9
4,O=S(=O)(N1CCOCC1)N1CCCC(c2ccccn2)C1 (centres undefined),15.99
5,Cc1cc(Cc2ccc(S(=O)(=O)N3CCOCC3)cc2)c(=O)[nH]n1,19.8
6,CC(C)(CNc1ccc(C#N)c(C(F)(F)F)c1)C(N)=O,-21
7,CN1CCCC1c1cncc(C(=O)NCCN2CCCC2)n1 (centres undefined),-40.1
8,CCN1C(=O)[C@H]2CN(CC(C)C)C[C@H]2C12CCN(S(C)(=O)=O)CC2,20.1
9,CCn1cc2[nH]c(OC)c(CNC(=O)C3CCCN(C)C3)cc-2c1=O (centres undefined),34.4
10,Cc1ccc(CN2CCCC3(CCN(S(C)(=O)=O)C3)C2)o1 (centres undefined),22.7
11,CC(C)NC(=O)CN1CCC(c2cccc(F)c2)C1 (centres undefined),45.65
12,CCSc1ccccc1C(=O)NCC1CCN(Cc2ccsc2)CC1,13.6
13,N#Cc1cccc(C(=O)N2CCC(Nc3cccnn3)CC2)c1,15.5
14,Cc1cc(C(=O)Nc2cnn(CC(=O)NC3CCCC3)c2)c(C)s1,12.4
15,O=C(C1CCOCC1)N1C[C@H]2CCC[C@@]2(COc2ccccn2)C1,13.6
16,CCOCCCNC(=O)Nc1ccc(F)c(C(N)=O)c1,7.67
17,Cc1nnsc1C(=O)N1CCCC(n2nnc3cc(F)ccc32)C1 (centres undefined),52
18,CN1CCc2c(sc3c2C(=O)NC(C=Cc2ccccc2)N3)C1 (centres undefined),-45.3
19,CC(C)(CNc1cccc(Cl)c1)NC(=O)C1CCCN(CC(N)=O)C1 (centres undefined),69.9
20,CC(C)NC(=O)N1CCC2(CC1)Cc1ccccc1CN(C)C2=O,-6.25
21,Cc1noc(C)c1CN1CCc2ncc(CN(C)C)n2CC1,57.1
22,OCC1(NCc2cnc(-c3ccsc3)s2)CCOCC1,-11.7
23,CCc1cc(NC2CCS(=O)(=O)C2)nc(N2CCCCC2)n1 (centres undefined),52.6
24,Cc1cc(C)n(CC(C)Nc2nc(C)nc3c2CCNC3)n1 (centres undefined),-9.18
25,COC1CCN(C(=O)CC2CCCC2)CC(=O)N(C)c2ccccc21 (centres undefined),3.31
26,CCc1noc(CN(CC)Cc2cc3ccc(C)cc3[nH]c2=O)n1,9.56

row,SMILES,INHIBITION [%]
1,CC(C)c1nn(C)c(N(C)C)c1CNC1CCOc2ccccc21 (centres undefined),12.2
2,Nc1cc(N2CCC(c3cc(Cc4ccccc4)n[nH]3)CC2)ccn1,75.4
3,COCCN(C)C(=O)Nc1ccc2c(ccn2CC(=O)N(C)C)c1,19.73
4,CCN1CCCN(S(=O)(=O)c2cnc3onc(C)c3c2)CC1,15.5
5,c1ccc2oc(CCCN3CCCC3Cn3cncn3)nc2c1 (centres undefined),30.8
6,CC(C)COCCC(=O)NCc1cn2cc(Br)ccc2n1,55.1
7,Cc1ccc(NS(=O)(=O)C=c2[nH]c(=O)n3cccc3c2=O)cc1,-53.7
8,O=C(c1cc[nH]n1)N1CC[C@@H]2CN(Cc3cccnc3)S(=O)(=O)[C@@H]2CC1,76.4
9,CCc1nsc(N2CCCN(C(=O)c3ccc(OC)cc3)CC2)n1,33.5
10,CCOc1ccc(CN2CC[C@@H]3CC[C@H](C2)N3)cc1CO,31.2
11,CC(C)C1CN(C(=O)c2cn3ccccc3n2)CCCN1CC1CC1 (centres undefined),47.6
12,O=C(c1cccc(O)c1)N1CCC2(CCN2c2ncccn2)C1 (centres undefined),27.7
13,Cc1ocnc1C(=O)N1CCN(CCOc2ccccc2)CC1,37.6
14,Cc1nccn1[C@@H]1CC[C@@H](NC(=O)CCCn2cncn2)[C@H]1O,25.071
15,COCC(=O)N1CCc2ccc(=O)n(CC3CC3)c2CC1,-13.2
16,c1ccc(OCC2CC2)c(CNC2CCc3ncnn3C2)c1 (centres undefined),8.383
17,O=C(C1CCCN(Cc2ccccc2)C1)N1CCc2sccc2C1 (centres undefined),48.8
18,COc1ccc(C(C(=O)O)N2CCN(C3CCCC3)CC2)cc1C (centres undefined),43
19,CCS(=O)(=O)N1CCC2(CCCN(c3ncc(F)cn3)C2)C1 (centres undefined),55.5
20,COc1cc(NC(=O)N2CCCC2c2nncn2C)ccc1Br (centres undefined),55.6
21,O=C(NC1(c2nccs2)CCCC1)c1cc(C2CC2)[nH]n1,29.8
22,O=C(NCCNc1cnccn1)N1CCCC(N2CCCC2)C1 (centres undefined),37.4
23,O=C(Nc1cncc(Br)c1O)c1ccon1,83.2
24,CN1CCC(NC(=O)c2cc(Cl)cc(Br)c2O)C1=O (centres undefined),24.4
25,CCSc1ncc(CN2CCC(O)(CN3CCOCC3)C(C)(C)C2)cn1 (centres undefined),81
26,COCC(=O)N1CCc2nc(-c3cnccn3)nc(O)c2C1,47.2

row,SMILES,INHIBITION [%]
1,O=C(NC1CC1)C(c1ccccc1)N1CCN(Cc2ccc(Cl)s2)CC1 (centres undefined),-65
2,CN(c1ccncn1)C1CC2(CCN(C(=O)c3cccn3C)C2)C1 (centres undefined),15.9
3,Cc1ccc(-c2nc(CN(Cc3cccs3)C3CCS(=O)(=O)C3)cs2)o1 (centres undefined),87.6
4,COc1ncc(-c2c(C#N)c(N)nc3c2CCc2[nH]ccc2-3)cn1,39.05
5,CC(=O)N1CC(c2ccnc(Nc3nccs3)n2)C1,12.6
6,CNC(=O)NC(=O)C(C)N1CCN(c2ccc(C#N)cc2F)CC1 (centres undefined),11.8
7,CSCC(=O)NS(=O)(=O)c1ccc2c(c1)OCCO2,8.315
8,CC(C)c1noc(-c2ccnc(-n3cnc(C(=O)O)c3)c2)n1,-8.35
9,Cc1nn(C)c(C)c1S(=O)(=O)NCCn1ccc(-c2cccs2)n1,63.1
10,Cc1noc(C)c1CN(C)CCc1nc(-c2cccc(Cl)c2)no1,88.1
11,CNc1nc(N2C[C@H](NC(=O)CCOC)[C@@H](C3CC3)C2)nc2c1CCC2,33.4
12,CN(CCCc1n[nH]c(N)c1C#N)C(=O)NC1CC1,23.6
13,CC(CNC(=O)c1cnc[nH]1)Oc1ccc(Cl)cc1 (centres undefined),20.9
14,CN(Cc1nnnn1C1CC1)CC1COc2ccccc2O1 (centres undefined),17.5
15,Cc1cnc(C(=O)N2C[C@H]3CN(Cc4nccs4)C[C@H]3C2)cn1,81.5
16,Cc1ccc(-c2nc(C(=O)N3CCOCC3)cs2)c(C)c1,-3.85
17,COc1cccc(-c2cnc(C3CCNCC3)cn2)c1,-28.6
18,CCC(CC)CN1CCN(CC(=O)Nc2ccc3nsnc3c2)CC1,8.99
19,Cn1cnnc1CC1CCN(Cc2nn(C)c3cccc(Cl)c23)CC1,75.4
20,CN1N=C(C(=O)N2CCCC(n3cccn3)C2)CCC1=O (centres undefined),11.9
21,O=C1C[C@H]2[C@@H](CCN2C(=O)Cc2ccccc2)N1Cc1cccnc1,-6.05
22,O=C1CNc2ncnc(Nc3cnn(Cc4cccc(F)c4)c3)c2N1,-6.47
23,Clc1cccc(-c2nc(CNC3CCc4ncnn4C3)co2)c1 (centres undefined),49.8
24,CN(C)c1ncc(NC(=O)N2CCC(CN3CCCC3)C2)cn1 (centres undefined),-45
25,COCC(=O)N1CC[C@H]2C[C@H](c3nc(C)no3)O[C@@H]2C1,-41.2
26,O=C(NCCO)c1sc2ncccc2c1C1CN(C2CCCC2)CCO1 (centres undefined),-10.4

row,SMILES,INHIBITION [%]
1,C[C@H]1CN(C(=O)c2cccnc2)C[C@@]12CCN(CCN1CCCC1)C2=O,23.6
2,Cc1cc(N2CCOC(C)(C(=O)N(C)C)C2)ncn1 (centres undefined),37.8
3,Cc1nn(C)c(C)c1NC(=O)CCn1ncc2ccccc21,35.8
4,COC(=O)CC1CCN(C(=O)c2ccc(C)cc2)CC1,28.7
5,Cc1cc2c(N3CCC(N(C)Cc4cnn(C)c4)CC3)ncnc2s1,75.7
6,Cn1nc(C2CNCCO2)cc1CCOc1cccc(C(F)(F)F)c1 (centres undefined),37.8
7,CC1c2ncc(COc3cccnc3)n2CCN1C(=O)C1=CCCC1 (centres undefined),-7.11
8,Cc1nc(CN2C(=O)CC[C@@H]3[C@H]2CCN3C(=O)c2ccccn2)cs1,48.6
9,COCCN1CCN(S(C)(=O)=O)Cc2ccc(C)nc21,16.9
10,NC(=O)c1ccc(N2CCN(CCCc3cn[nH]c3)CC2)cc1,-62.8
11,O=C1CCCN1Cc1nnc2n1CCN(Cc1ccoc1)CC2,33.2
12,CNc1cc(N2CCCC2CNCc2cccnc2)ncn1 (centres undefined),-3.19
13,Cc1ccc(C(C(=O)N(C)CCc2cn[nH]c2)N(C)C)cc1 (centres undefined),51.1
14,CC1CN(C)CCN1C(=O)c1ccn(-c2cccc(F)c2)n1 (centres undefined),51.1
15,Cc1cc(C(=O)N2CCCC3(COCCN(c4ncccn4)C3)C2)[nH]n1 (centres undefined),33.4
16,Cc1[nH]ccc1C(=O)Nc1cccc(CN2CCC(O)CC2)c1,-4.74
17,Cn1cnnc1SCC(=O)N1C[C@@H]2CC[C@H]1CN(Cc1cccnc1)C2,6.28
18,O=C(Cc1ccon1)N1CCN(c2ccncc2Cl)CC1,20.9
19,Cc1nnc(NC(=O)CSCc2cc(=O)n3ccccc3n2)s1,27.5
20,CNc1cc(N2CCCC2CNCc2ccco2)ncn1 (centres undefined),59.8
21,COc1ccsc1C(=O)N1CCCC(n2nc(C)cc2C)C1 (centres undefined),-5.25
22,O=C(NCc1ccc(CN2CCCC2)cc1)NCc1ccon1,20.4
23,O=C1C[C@H]2[C@H](CCN2C(=O)c2cc[nH]n2)N1Cc1cccnc1,40.8
24,O=C(C1CC(c2cccc(F)c2)=NO1)N1CCc2ccccc21 (centres undefined),-12.2
25,Cc1cc(C)n(CC2CN(CC(=O)NC3CCCC3)CCO2)n1 (centres undefined),0.706
26,COCCN1C[C@@H](C)[C@@]2(COCCN(C(=O)c3ccncc3)C2)C1,-8.85
